Experimental data as given in article PMC5540273 (PLoS ONE, 2017).

The compounds below were run on CSNK2A1. Conditions: concentration: 1 μM, replicates: in singlicate; n = 1.
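Further: KINOMEscan kinase panel screen.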

Structure (SMILES)	%Inh [%]
CCCC(=O)Nc1n[nH]c2ncc(-c3cccc4ccccc34)cc12 [SB-642057]	0
Nc1nc(N)c2nc(-c3ccccc3)[nH]c2n1 [SKF-12778]	14
Cl.c1ccc(Cn2cnc3cc(Nc4ncnc5ccccc45)ccc32)cc1 [GW272142]	0
COc1cccc(-n2cnc3c(N)ncnc32)c1 [SKF-97416]	0
COC(=O)c1c(-c2ccccc2)c2cc(Br)ccc2c(=O)n1Cc1ccc(S(C)(=O)=O)cc1	0
COc1cccc(C2=C(Nc3cccc(C(=O)O)c3)C(=O)NC2=O)c1 [SB-390770]	7
O=C1NC(=O)C(c2ccccc2)=C1Nc1cccc(O)c1 [SB-390534]	0
O=c1cc(N2CCOCC2)nc2n(Cc3ccc(F)c(Cl)c3)ccn12 [GSK2297099]	1
Cc1nnc(-c2ccc3ncn(-c4ccc(S(C)=O)cc4)c3c2)o1 (stereo not drawn)	22
CCc1nc(-c2cccc(C)c2)c(-c2ccncc2)s1	4
CCn1c(-c2ccoc2)nc2cnccc21 [SB-733887]	0
COc1cc2ncn(-c3cc(OCc4ccc(S(C)(=O)=O)cc4)c(C(N)=O)s3)c2cc1OC [GW869979]	19
COc1ccc(-c2coc3ccc(-c4nnc(SCc5cccc(C#N)c5)o4)cc23)cc1	3
Fc1cccc(CSc2nnc(-c3ccc4c(c3)CCO4)o2)c1	16
Cc1ccc(Oc2ccc(Nc3ncnc4cc[nH]c34)cc2C)cn1	32
